# From article PMC11062922 (Nature Chemical Biology, 2023)
# Like-named read-outs stand apart in the source and are kept apart here.
# What was measured:
# Set-up in all cases: species or system human, MV4-11 + K-562 + COLO205 + SK-N-BE2 + OVCAR-8
# CDK16 = details: read-out: apparent Kd; compound concentrations:100 nM and 1000 nM (sheet 'Samples'); n = 1
# CDK17 = details: read-out: apparent Kd; compound concentrations:100 nM and 1000 nM (sheet 'Samples'); n = 1
# CDK1 = details: read-out: apparent Kd; compound concentrations:100 nM and 1000 nM (sheet 'Samples'); n = 1
# CDK2 = details: read-out: apparent Kd; compound concentrations:100 nM and 1000 nM (sheet 'Samples'); n = 1
# CDK4 = details: read-out: apparent Kd; compound concentrations:100 nM and 1000 nM (sheet 'Samples'); n = 1
# CDK5 = details: read-out: apparent Kd; compound concentrations:100 nM and 1000 nM (sheet 'Samples'); n = 1
# CDK6 = details: read-out: apparent Kd; compound concentrations:100 nM and 1000 nM (sheet 'Samples'); n = 1
# CDK7 = details: read-out: apparent Kd; compound concentrations:100 nM and 1000 nM (sheet 'Samples'); n = 1
# CDK9 = details: read-out: apparent Kd; compound concentrations:100 nM and 1000 nM (sheet 'Samples'); n = 1
# ICK = details: read-out: apparent Kd; compound concentrations:100 nM and 1000 nM (sheet 'Samples'); n = 1
# NNT = details: read-out: apparent Kd; compound concentrations:100 nM and 1000 nM (sheet 'Samples'); n = 1
# PSMC4 = details: read-out: apparent Kd; compound concentrations:100 nM and 1000 nM (sheet 'Samples'); n = 1
# SLK = details: read-out: apparent Kd; compound concentrations:100 nM and 1000 nM (sheet 'Samples'); n = 1
# CDC42 = details: read-out: apparent Kd, n = 1
# GSK3A = details: read-out: apparent Kd; compound concentrations: 100 nM and 1000 nM (sheet 'Samples'), CATDS: 0.53179335167556496; n = 1
# GSK3B = details: read-out: apparent Kd; compound concentrations: 100 nM and 1000 nM (sheet 'Samples'), CATDS: 0.45250345973029299; n = 1
# CSNK1A1 = details: read-out: apparent Kd, n = 1
# CSNK1D = details: read-out: apparent Kd, n = 1
# CSNK1E = details: read-out: apparent Kd, n = 1
# ERBB3 = details: read-out: apparent Kd; compound concentrations:100 nM and 1000 nM (sheet 'Samples'); n = 1
# MAPK14 = details: read-out: apparent Kd; compound concentrations:100 nM and 1000 nM (sheet 'Samples'); n = 1
# MAPKAPK2 = details: read-out: apparent Kd; compound concentrations:100 nM and 1000 nM (sheet 'Samples'); n = 1
# RAB14 = details: read-out: apparent Kd; compound concentrations:100 nM and 1000 nM (sheet 'Samples'); n = 1
# FLT3 = details: read-out: apparent Kd; compound concentrations: 100 nM and 1000 nM (sheet 'Samples'), CATDS: 0.12792168712312599; n = 1
# GAK = details: read-out: apparent Kd; compound concentrations: 100 nM and 1000 nM (sheet 'Samples'), CATDS: 0.12375475758879401; n = 1
# RIOK2 = details: read-out: apparent Kd; compound concentrations: 100 nM and 1000 nM (sheet 'Samples'), CATDS: 0.107134967231821; n = 1
# [1] = compound concentrations:100 nM and 1000 nM (sheet 'Samples')
smiles,measurement,setting,value
COc1cccc(F)c1C(=O)c1cnc(NC2CCN(S(C)(=O)=O)CC2)nc1N [RO4602005-000],potency estimated from few doses,CDK16,9.38 nM
same,potency estimated from few doses,CDK17,73.2 nM
same,potency estimated from few doses,CDK1,228 nM
same,potency estimated from few doses,CDK2,37.7 nM
same,potency estimated from few doses,CDK4,1450 nM
same,potency estimated from few doses,CDK5,234 nM
same,potency estimated from few doses,CDK6,1750 nM
same,potency estimated from few doses,CDK7,812 nM
same,potency estimated from few doses,CDK9,206 nM
same,potency estimated from few doses,ICK,146 nM
same,potency estimated from few doses,NNT,1690 nM
same,potency estimated from few doses,PSMC4,1400 nM
same,potency estimated from few doses,SLK,845 nM
Cn1cc(C2=C(c3cccc(N)c3)C(=O)NC2=O)c2ccccc21 [RO0317471-000],potency estimated from few doses,"CDC42; compound concentrations: 100 nM and 1000 nM (sheet 'Samples'), CATDS: 0.203680819174512",1200 nM
same,potency estimated from few doses,GSK3A,23.5 nM
same,potency estimated from few doses,GSK3B,32.2 nM
NC(=O)c1ccc(Oc2nccc(-c3c(-c4ccc(F)cc4)ncn3C3CCNCC3)n2)cc1 [SB-242718],potency estimated from few doses,CDC42; [1],922 nM
same,potency estimated from few doses,CSNK1A1; [1],2320 nM
same,potency estimated from few doses,CSNK1D; [1],246 nM
same,potency estimated from few doses,CSNK1E; [1],642 nM
same,potency estimated from few doses,ERBB3,1430 nM
same,potency estimated from few doses,MAPK14,476 nM
same,potency estimated from few doses,MAPKAPK2,18.3 nM
same,potency estimated from few doses,RAB14,1380 nM
CCc1nn2ncccc2c1-c1ccnc(NC2CC2)n1 [GW683768X],potency estimated from few doses,"CDC42; compound concentrations: 100 nM and 1000 nM (sheet 'Samples'), CATDS: 0.112066673449154",1390 nM
same,potency estimated from few doses,"CSNK1A1; compound concentrations: 100 nM and 1000 nM (sheet 'Samples'), CATDS: 0.11767767323313399",1200 nM
same,potency estimated from few doses,"CSNK1D; compound concentrations: 100 nM and 1000 nM (sheet 'Samples'), CATDS: 0.430543569866988",95.2 nM
same,potency estimated from few doses,"CSNK1E; compound concentrations: 100 nM and 1000 nM (sheet 'Samples'), CATDS: 0.24847771886196199",230 nM
same,potency estimated from few doses,FLT3,948 nM
same,potency estimated from few doses,GAK,1040 nM
same,potency estimated from few doses,RIOK2,1610 nM
